# Assay results published in ChEMBL document CHEMBL2218924, “A broad activity screen in support of a chemogenomic map for kinase signalling research and drug discovery” (Biochem J, 2013).
# How the values were obtained:
# [1] = biological target: ALK tyrosine kinase receptor (Homo sapiens) (UniProt Q9UM73); conditions: at 10 µM
# [2] = biological target: T1, Activin receptor type-1B (Homo sapiens) (UniProt P36896); conditions: at 1 µM
# T1 sequence (whole entry): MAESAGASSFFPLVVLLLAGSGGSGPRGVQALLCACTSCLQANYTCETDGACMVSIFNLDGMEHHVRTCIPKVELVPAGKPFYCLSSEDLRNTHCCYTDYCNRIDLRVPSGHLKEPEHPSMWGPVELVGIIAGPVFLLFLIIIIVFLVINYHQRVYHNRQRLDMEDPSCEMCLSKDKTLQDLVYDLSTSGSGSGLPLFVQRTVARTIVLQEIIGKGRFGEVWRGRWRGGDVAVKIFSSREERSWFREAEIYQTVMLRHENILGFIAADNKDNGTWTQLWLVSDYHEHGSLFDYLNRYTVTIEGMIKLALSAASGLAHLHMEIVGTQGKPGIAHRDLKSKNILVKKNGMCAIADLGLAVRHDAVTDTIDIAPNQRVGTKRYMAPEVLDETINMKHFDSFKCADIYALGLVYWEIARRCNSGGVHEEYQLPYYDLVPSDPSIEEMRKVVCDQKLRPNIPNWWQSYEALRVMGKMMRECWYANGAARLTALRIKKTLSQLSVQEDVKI
# [3] = biological target: T1, Activin receptor type-1B (Homo sapiens); conditions: at 10 µM
# [4] = biological target: T2, AMP-activated protein kinase (AMPK) alpha-1/beta-1/gamma-1 (Homo sapiens) (UniProt P54619+Q9Y478+Q13131); conditions: at 1 µM
# [5] = biological target: T2, AMP-activated protein kinase (AMPK) alpha-1/beta-1/gamma-1 (Homo sapiens); conditions: at 10 µM
# [6] = biological target: T3, AMP-activated protein kinase, AMPK (Homo sapiens) (UniProt P54646+O43741+P54619+Q9UGJ0+Q9Y478+Q13131+Q9UGI9); conditions: at 1 µM
# [7] = biological target: T3, AMP-activated protein kinase, AMPK (Homo sapiens); conditions: at 10 µM
# [8] = biological target: T4, NUAK family SNF1-like kinase 1 (Homo sapiens) (UniProt O60285); conditions: at 1 µM
# T4 sequence (whole entry): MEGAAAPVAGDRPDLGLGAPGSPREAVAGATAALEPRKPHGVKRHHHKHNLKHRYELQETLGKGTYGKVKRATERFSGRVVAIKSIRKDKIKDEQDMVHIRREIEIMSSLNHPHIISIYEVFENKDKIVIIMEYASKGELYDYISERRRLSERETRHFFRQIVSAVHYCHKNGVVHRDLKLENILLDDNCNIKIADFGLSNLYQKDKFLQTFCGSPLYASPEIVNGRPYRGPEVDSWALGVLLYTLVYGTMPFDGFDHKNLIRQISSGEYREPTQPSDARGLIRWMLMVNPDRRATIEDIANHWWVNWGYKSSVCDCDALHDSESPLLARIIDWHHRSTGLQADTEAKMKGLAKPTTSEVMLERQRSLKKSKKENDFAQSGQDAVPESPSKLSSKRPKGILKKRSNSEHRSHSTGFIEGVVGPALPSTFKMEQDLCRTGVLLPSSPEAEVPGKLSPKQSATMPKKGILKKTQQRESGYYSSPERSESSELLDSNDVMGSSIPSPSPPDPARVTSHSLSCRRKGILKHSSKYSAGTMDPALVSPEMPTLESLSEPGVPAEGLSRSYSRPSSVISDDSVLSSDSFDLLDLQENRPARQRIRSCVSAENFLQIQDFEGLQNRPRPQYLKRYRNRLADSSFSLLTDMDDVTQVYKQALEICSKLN
# [9] = biological target: T4, NUAK family SNF1-like kinase 1 (Homo sapiens); conditions: at 10 µM
# [10] = biological target: T5, Mitogen-activated protein kinase kinase kinase 5 (Homo sapiens) (UniProt Q99683); conditions: at 1 µM
# T5 sequence (whole entry): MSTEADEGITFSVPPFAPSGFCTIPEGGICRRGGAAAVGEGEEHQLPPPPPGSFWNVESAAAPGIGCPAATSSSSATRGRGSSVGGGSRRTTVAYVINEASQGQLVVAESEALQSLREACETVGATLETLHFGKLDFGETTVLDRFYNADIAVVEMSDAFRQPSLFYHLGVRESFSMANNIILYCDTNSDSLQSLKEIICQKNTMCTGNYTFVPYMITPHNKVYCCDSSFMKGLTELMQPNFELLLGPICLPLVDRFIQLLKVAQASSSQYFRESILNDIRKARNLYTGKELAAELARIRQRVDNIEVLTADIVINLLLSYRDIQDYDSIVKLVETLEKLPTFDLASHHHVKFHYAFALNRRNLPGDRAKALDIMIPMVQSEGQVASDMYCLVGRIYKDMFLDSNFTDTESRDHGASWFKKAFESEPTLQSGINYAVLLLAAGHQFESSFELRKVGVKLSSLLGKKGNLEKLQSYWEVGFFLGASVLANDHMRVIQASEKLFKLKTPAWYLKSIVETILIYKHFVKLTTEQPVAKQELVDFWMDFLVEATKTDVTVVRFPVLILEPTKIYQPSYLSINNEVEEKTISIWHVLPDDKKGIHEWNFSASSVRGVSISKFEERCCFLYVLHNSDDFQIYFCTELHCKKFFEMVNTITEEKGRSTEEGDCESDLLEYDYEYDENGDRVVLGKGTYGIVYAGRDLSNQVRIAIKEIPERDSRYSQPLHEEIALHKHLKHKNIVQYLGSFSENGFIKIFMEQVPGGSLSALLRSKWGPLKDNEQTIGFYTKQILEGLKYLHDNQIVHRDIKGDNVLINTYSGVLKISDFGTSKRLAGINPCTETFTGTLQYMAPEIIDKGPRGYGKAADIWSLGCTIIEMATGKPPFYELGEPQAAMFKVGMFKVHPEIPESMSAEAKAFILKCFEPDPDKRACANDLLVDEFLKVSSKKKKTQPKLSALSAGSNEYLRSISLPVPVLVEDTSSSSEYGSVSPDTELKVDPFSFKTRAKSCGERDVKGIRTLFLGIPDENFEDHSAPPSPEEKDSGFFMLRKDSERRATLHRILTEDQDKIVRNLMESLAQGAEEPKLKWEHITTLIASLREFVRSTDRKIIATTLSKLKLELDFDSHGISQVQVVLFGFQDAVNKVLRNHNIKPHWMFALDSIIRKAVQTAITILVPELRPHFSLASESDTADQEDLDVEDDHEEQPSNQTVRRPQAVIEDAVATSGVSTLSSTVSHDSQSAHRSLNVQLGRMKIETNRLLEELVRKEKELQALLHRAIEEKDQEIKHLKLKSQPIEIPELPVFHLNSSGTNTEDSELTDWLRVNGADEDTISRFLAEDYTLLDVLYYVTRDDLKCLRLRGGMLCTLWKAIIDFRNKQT
# Chain of ALK tyrosine kinase receptor (Homo sapiens) (Q9UM73 19-1620 limits assumed): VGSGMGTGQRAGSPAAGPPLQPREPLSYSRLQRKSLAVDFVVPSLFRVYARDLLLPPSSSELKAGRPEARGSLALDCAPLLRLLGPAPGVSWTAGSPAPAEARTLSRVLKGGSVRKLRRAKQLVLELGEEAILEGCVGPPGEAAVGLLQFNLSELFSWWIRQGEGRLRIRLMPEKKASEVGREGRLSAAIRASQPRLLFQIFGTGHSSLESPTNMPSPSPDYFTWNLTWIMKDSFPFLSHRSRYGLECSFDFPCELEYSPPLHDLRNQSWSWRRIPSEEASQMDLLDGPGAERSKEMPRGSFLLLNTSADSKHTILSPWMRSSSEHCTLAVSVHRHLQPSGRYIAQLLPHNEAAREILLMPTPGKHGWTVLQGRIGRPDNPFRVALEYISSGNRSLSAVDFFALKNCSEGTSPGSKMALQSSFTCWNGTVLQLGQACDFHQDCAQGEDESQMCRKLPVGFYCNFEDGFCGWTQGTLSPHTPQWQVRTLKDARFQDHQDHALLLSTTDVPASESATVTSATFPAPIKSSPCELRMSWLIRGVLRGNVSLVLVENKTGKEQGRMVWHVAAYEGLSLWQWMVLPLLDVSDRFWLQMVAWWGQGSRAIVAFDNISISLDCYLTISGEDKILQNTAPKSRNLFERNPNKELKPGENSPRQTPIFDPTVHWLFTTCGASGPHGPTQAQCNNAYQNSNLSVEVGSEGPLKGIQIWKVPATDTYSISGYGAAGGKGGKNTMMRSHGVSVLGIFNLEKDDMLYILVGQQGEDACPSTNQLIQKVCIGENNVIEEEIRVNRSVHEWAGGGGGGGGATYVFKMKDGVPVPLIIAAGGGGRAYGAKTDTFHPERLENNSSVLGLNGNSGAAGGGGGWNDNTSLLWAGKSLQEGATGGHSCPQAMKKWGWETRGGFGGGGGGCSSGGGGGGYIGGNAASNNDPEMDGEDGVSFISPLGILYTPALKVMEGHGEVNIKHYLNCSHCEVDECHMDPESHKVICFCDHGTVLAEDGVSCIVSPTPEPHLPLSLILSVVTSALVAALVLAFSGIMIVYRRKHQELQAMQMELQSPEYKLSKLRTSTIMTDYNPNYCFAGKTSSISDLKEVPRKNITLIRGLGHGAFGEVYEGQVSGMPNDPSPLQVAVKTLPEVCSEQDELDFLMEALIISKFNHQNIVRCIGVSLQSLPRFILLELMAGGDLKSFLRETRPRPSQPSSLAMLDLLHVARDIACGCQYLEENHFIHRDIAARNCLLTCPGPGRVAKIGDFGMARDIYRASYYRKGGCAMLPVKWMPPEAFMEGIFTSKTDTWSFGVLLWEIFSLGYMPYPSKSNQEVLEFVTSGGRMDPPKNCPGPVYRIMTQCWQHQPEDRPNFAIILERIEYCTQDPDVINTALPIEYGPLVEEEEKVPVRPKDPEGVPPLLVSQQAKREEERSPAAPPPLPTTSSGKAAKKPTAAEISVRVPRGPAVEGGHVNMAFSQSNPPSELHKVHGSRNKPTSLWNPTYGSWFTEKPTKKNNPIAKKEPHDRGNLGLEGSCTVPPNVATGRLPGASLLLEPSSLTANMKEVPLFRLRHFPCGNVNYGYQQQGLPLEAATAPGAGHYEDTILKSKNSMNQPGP
# T2 sequence (P54619 whole entry): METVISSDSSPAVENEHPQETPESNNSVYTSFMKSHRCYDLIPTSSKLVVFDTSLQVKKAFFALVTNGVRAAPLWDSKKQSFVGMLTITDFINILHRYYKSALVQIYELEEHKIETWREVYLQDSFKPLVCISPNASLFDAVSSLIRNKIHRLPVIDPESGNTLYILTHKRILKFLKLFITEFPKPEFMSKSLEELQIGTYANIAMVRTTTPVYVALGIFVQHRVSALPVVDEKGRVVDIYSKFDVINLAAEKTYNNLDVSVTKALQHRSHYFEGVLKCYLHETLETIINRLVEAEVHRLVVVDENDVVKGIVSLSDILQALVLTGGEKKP
# T2 sequence (Q13131 whole entry partner): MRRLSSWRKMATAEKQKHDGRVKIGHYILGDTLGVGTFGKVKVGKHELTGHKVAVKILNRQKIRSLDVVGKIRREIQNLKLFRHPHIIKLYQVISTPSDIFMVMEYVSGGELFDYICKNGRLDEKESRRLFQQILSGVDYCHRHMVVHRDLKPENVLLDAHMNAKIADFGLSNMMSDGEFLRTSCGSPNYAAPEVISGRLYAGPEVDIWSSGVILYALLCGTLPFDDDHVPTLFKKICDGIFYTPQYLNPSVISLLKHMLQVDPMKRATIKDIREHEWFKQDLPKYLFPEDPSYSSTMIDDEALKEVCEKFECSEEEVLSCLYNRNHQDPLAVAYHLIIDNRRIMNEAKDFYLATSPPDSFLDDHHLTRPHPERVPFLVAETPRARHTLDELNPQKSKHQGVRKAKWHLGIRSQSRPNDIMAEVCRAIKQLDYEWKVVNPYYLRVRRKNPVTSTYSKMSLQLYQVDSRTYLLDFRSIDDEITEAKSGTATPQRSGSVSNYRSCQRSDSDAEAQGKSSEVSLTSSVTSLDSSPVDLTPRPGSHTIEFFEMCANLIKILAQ
# T2 sequence (Q9Y478 2-270 partner limits assumed): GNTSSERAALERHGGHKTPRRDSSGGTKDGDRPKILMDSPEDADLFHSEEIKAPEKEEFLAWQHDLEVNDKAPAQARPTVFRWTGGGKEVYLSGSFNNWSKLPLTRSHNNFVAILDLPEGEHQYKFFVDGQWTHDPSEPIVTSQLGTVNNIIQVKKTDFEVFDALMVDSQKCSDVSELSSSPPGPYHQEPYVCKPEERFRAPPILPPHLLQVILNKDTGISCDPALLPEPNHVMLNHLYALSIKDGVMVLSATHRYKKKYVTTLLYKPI
Structure (SMILES),residual activity [1] [%],residual activity [2] [%],residual activity [3] [%],residual activity [4] [%],residual activity [5] [%],residual activity [6] [%],residual activity [7] [%],residual activity [8] [%],residual activity [9] [%],residual activity [10] [%]
CC(C)n1cnc2c(NCc3ccccc3)nc(NCCCO)nc21,64,106,111,88,87,99,90,99,83,113
Oc1ccc(-c2nc(-c3ccc(F)cc3)c(-c3ccncc3)[nH]2)cc1,82,57,8,102,86,109,86,122,93,92
CCC(=O)Nc1ccc2ncnc(Nc3cccc(Br)c3)c2c1,88,125,105,103,94,105,87,99,92,108
Cc1nc2cc3nc(-c4cccs4)cnc3cc2n1C,112,123,88,116,83,118,85,116,78,109
O=C(O)c1ccc2c3c1cccc3c(=O)n1c3ccccc3nc21,49,110,108,34,6,37,13,73,28,90
Cc1ccc(NC2=CC(=O)c3sc(C)nc3C2=O)cc1,93,105,113,88,84,94,107,108,89,110
O=c1cc(-c2cccc3c2Sc2ccccc2S3)oc(N2CCOCC2)c1,84,88,97,108,90,102,95,102,83,102
COc1cc2ncnc(Nc3ccc(O)c(Br)c3)c2cc1OC,3,111,85,82,37,93,52,78,36,77
